Experimental data: PubChem BioAssay

tested on: Neuregulin-1 EGF-like domain; assay: binders of neuregulin-1 EGF-like domain, primary screen, biochemical, small-molecule microarray, 635 nm fluorescence (AID 1081); conditions: small-molecule microarray binding, higher = more signal;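 further: binding of the protein to compounds printed on small-molecule microarray slides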

SMILES	composite z-score
COc1ccc(NC(=O)O[C@H]2[C@H](OC(=O)c3cc4ccccc4[nH]3)[C@@H](OC(=O)c3cc4ccccc4[nH]3)[C@@H](OC)O[C@@H]2CO)cc1	0.543
C=C(CCCC)C(=O)CC[C@H](OC(=O)c1cccnc1)c1ccc(OCCO)cc1	0.761
C=CCN1C(=O)[C@]2(Cc3ccccc3)N=C(c3ccc(OCCCO)cc3)O[C@@H]2c2ccccc21	1.41
CC(=O)NCCCC[C@@H]1NC(=O)[C@H]2C[C@@H](C(=O)NCCCCCNC(=O)CS)[C@@H](c3ccc(O)cc3)N2C1=O	1.34
C=CCC(OC(C)=O)[C@@H]1[C@@H](N(Cc2cc3ccccc3o2)C(=O)Cc2ccc(OC)cc2)c2cc(OCCCO)ccc2N1C(=O)c1ccc2ccccc2c1 (some centres undefined)	-0.0601
CC(c1ccccc1)C(O)C1C=CC2C(=O)N(c3ccccc3)C(=O)C2N1Nc1ccccc1 (centres undefined)	1.34
COc1ccc([C@H]2C[C@H]3C(Br)=C[C@@]2(CO)C(=O)[C@]32CO2)cc1	-0.333
COCCOC(=O)N1C(=O)[C@@]2(c3cc(C#CCCO)ccc31)[C@H](c1ccc(OCCO)cc1)N1[C@H](c3ccccc3)[C@H](c3ccccc3)OC(=O)[C@H]1[C@@H]2C(N)=O	1.23
CCCCN1CC=CC23O[C@@H]4/C=C\CCCOC(=O)C4[C@H]2C(=O)N(CCCCCO)[C@@H]3C1=O (some centres undefined)	1.26
NCCCCCCNC(=O)[C@H]1C[C@H]2C(=O)N[C@@H](Cc3ccccc3)C(=O)N2[C@H]1c1cccc(OCCO)c1	0.922
COc1ccc([Si](C)(C)[C@@H]2[C@@H](CCn3cc(CCO)nn3)O[C@]3(C(=O)N(Cc4cccc(N5C(=O)c6cccc7cccc5c67)c4)c4ccccc43)[C@H]2C)cc1	1.04
CC(=O)Nc1cc(Br)ccc1C(=O)NCc1ccccc1	1.23
CCCCCN1CC=CC23O[C@@H]4C=CCOC(=O)[C@@H]4[C@H]2C(=O)N(C(C)CO)[C@@H]3C1=O (some centres undefined)	1.49
CCOC(=O)C1=C[C@@H](C(C)C)N(S(=O)(=O)c2ccc(C)cc2)[C@H]1c1ccccc1F	1.1
CS(=O)(=O)CCOC(=O)C1=CC(CCCO)=CC(C2CC2)N(Cc2cc3c(cc2Br)OCO3)C=C1C(=O)OCCS(C)(=O)=O (centres undefined)	1.2
Cc1c(NC(=O)/C(C#N)=C/c2cccc([N+](=O)[O-])c2)c(=O)n(-c2ccccc2)n1C	1.05
C=CCN1Cc2ccccc2[C@@H]2OC(c3ccc(OCCCO)cc3)=N[C@]2(CCS(=O)(=O)c2ccccc2)C1=O	1.24
C=CCNC(=O)[C@@H]1[C@H]2C(=O)O[C@H](c3ccccc3)[C@H](c3ccccc3)N2[C@H](c2ccc(OCCO)cc2)[C@@]12C(=O)N(C(=O)OCCOC)c1ccc(C#CCC(C(=O)OC)C(=O)OC)cc12	1.12
CN1C(=O)C2C=CC(C(O)C=Cc3ccc([N+](=O)[O-])cc3)N(Nc3ccccc3)C2C1=O (centres undefined)	1.35
COCCOC(=O)N1C(=O)[C@@]2(c3cc(C#CC4=CCCCC4)ccc31)[C@H](c1ccc(OCCO)cc1)N1[C@H](c3ccccc3)[C@H](c3ccccc3)OC(=O)[C@H]1[C@@H]2C(=O)N1CCc2cc(OC)c(OC)cc2C1	1.15
CC(C)CN1C(=O)[C@@]2(c3ccc([N+](=O)[O-])cc3)CC(=O)N(C3CCCCC3)[C@@H]2c2ccc(CO)cc21	-0.429
C#CCN1[C@H](/C=C/C2CC2)[C@H](Cc2ccccc2)OC(=O)[C@@H]1Cc1ccccc1	0.524
COc1ccccc1CN1C(=O)c2ccccc2[C@@]2(Cc3ccccc3N(CCCN(C)C)C2=O)[C@@H]1c1ccc(CO)cc1	0.0968
COC(=O)[C@@]1(CCC(=O)OC(C)(C)C)N=C(c2ccc(OCCCO)cc2)O[C@H]1c1ccccc1	0.774
O=C(O)[C@@]1(CCS(=O)(=O)c2ccccc2)N=C(c2ccc(OCCCO)cc2)O[C@H]1c1ccccc1	1.06
C=CCN(Cc1ccccc1)C(=O)C(c1cccs1)N(C(=O)/C=C\C(=O)O)c1ccc(CCOCCO)cc1 (centres undefined)	0.0305
CC(C)NC(=O)[C@@H]1c2ccccc2C(=O)N(C(C)C)[C@H]1c1ccc(CO)cc1	1.47
C=CCC(OC(C)=O)[C@@H]1[C@@H](N(Cc2ccc(-c3cccc(C(F)(F)F)c3)o2)C(=O)c2cccc3ccccc23)c2cc(OCCCO)ccc2N1C(=O)Cc1ccc2ccccc2c1 (some centres undefined)	0.109
COc1ccc([Si](C)(C)[C@@H]2[C@@H](CCn3cc([C@H](O)c4ccccc4)nn3)O[C@]3(C(=O)N(Cc4cccc(N5CCC5=O)c4)c4ccccc43)[C@H]2C)cc1	0.729
